# Results published in PubChem BioAssay.
# Activity calls are given as the source filed them.
# Experiments:
# [1] = optical density shifts of acrAB sulA E. coli – strain DRC41, OD650, 48 h, E. coli filamentation inducer project, primary screen (AID 1152); details: higher = more signal, called active from +8 up or from −8 down;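 further: E. coli MC1000 strain DRC41 lacking acrAB efflux pump and sulA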
# [2] = probe aLefty1 binding on compound microarray – biochemical, small-molecule microarray, 635/667 nm fluorescence, primary screen (AID 1153); details: higher = more signal;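 further: score merges spot fluorescence with signal-to-noise ratio from the scanned slide images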
# [3] = plasmodial surface anion channel blockers, osmotic lysis – cell-based, P. falciparum Indochina, OD700, 1 h, primary screen (AID 1154); details: P. falciparum Indochina infected RBC osmotic lysis, higher = more signal, called active from +8 up or from −8 down
# [4] = plasmodial surface anion channel blockers, osmotic lysis – cell-based, P. falciparum Indochina, OD700, 2 h, primary screen (AID 1155);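 further: lysis reports solute entry through the parasite surface anion channel PSAC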; details: P. falciparum Indochina infected erythrocytes, higher = more signal, called active from +8 up or from −8 down
# [5] = changes in parasitized red cell lysis, either direction – P. falciparum Indochina, OD700, 3 h, PSAC antagonist project, primary screen (AID 1156); details: P. falciparum-infected erythrocytes, osmotic lysis, higher = more signal, called active from +8 up or from −8 down
# [6] = plasmodial surface anion channel blockers, osmotic lysis – cell-based, P. falciparum Indochina, OD700, 18 h, primary screen (AID 1157); details: P. falciparum Indochina infected erythrocytes, osmotic lysis OD700, 18 h; higher = more signal, called active from +8 up or from −8 down
# [7] = S6 kinase pathway phospho-S6 level changes – cell-based, A549, cytoblot, luminescence, serum-stimulated, primary screen (AID 1158); details: 5 h, higher = more signal;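 further: serum-stimulated A549 lung adenocarcinoma cells; signal is phosphorylated S6 detected by cytoblot immunostaining with HRP secondary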
# [8] = target: NADPH oxidase 2 (Homo sapiens) (UniProt P04839); experiment: compounds shifting NOX2 Amplex Red fluorescence – cell-based, HEK293-NOX2, PMA-stimulated, NOX inhibitor project, primary screen (AID 1159); details: 45 min, higher = more signal, called active from +8 up or from −8 down; further: test concentration not given here
# Chain of NADPH oxidase 2 (Homo sapiens) (P04839 whole entry, looked up): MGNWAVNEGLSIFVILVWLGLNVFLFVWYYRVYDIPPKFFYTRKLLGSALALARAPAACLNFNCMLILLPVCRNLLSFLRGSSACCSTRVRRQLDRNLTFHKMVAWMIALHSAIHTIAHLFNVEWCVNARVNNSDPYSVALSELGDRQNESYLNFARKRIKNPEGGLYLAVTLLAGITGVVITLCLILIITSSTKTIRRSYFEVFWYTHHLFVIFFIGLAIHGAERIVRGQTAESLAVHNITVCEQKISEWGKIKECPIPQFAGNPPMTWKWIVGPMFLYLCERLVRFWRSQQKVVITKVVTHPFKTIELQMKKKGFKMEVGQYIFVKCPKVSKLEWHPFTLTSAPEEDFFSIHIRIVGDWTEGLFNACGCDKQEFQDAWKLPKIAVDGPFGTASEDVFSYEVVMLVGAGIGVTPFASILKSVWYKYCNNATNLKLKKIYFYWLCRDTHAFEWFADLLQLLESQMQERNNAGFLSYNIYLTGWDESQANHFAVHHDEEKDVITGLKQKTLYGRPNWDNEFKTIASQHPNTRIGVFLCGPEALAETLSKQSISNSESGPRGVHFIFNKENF
# [9] = target: NADPH oxidase 4 (Homo sapiens) (UniProt Q9NPH5); experiment: compounds shifting NOX4 Amplex Red fluorescence – cell-based, HEK293-NOX4, tetracycline-induced, NOX inhibitor project, primary screen (AID 1160); details: HEK293-NOX4, Amplex Red H2O2 fluorescence, 45 min; higher = more signal, called active from +8 up or from −8 down
# Chain of NADPH oxidase 4 (Homo sapiens) (Q9NPH5 whole entry, looked up): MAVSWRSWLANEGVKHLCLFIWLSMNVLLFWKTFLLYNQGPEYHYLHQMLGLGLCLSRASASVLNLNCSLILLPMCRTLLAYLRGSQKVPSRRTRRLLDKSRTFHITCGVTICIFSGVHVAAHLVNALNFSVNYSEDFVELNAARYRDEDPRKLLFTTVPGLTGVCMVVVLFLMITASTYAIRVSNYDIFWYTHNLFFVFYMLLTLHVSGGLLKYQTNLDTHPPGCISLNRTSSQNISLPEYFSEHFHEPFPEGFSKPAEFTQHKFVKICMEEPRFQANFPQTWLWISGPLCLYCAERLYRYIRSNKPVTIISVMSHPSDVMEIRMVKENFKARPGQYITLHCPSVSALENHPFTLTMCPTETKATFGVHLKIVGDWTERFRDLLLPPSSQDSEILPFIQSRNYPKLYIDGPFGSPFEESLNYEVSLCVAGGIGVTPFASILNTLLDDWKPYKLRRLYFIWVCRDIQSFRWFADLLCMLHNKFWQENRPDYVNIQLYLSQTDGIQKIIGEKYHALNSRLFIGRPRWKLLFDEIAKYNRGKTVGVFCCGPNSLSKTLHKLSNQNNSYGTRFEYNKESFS
# [10] = target: NADPH oxidase 5 (Homo sapiens) (UniProt Q96PH1); experiment: compounds shifting NOX5 Amplex Red fluorescence – cell-based, HEK293-NOX5, NOX inhibitor project, primary screen (AID 1161); details: HEK293-NOX5, ionomycin, 45 min, higher = more signal
# Chain of NADPH oxidase 5 (Homo sapiens) (Q96PH1 whole entry, looked up): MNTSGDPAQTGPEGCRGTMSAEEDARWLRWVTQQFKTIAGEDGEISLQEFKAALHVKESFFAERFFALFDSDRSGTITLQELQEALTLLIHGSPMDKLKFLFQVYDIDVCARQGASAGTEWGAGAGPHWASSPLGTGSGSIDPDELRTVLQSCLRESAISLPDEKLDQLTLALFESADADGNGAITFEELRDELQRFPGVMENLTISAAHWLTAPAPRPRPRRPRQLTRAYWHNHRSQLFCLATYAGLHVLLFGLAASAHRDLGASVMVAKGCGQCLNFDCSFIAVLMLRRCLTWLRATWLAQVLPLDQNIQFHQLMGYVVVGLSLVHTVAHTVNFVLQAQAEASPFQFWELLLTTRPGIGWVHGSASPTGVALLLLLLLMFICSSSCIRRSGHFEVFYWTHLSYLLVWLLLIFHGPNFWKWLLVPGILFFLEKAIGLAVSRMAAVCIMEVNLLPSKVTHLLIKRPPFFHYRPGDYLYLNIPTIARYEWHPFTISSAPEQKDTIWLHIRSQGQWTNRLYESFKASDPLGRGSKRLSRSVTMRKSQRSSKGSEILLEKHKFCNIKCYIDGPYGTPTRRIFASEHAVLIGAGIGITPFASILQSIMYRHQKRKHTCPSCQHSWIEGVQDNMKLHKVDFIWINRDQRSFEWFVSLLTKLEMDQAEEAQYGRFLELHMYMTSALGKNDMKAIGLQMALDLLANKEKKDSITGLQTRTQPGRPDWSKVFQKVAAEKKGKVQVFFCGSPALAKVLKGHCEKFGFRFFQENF
# [11] = compound effects on lung adenocarcinoma cell viability – A549, calcein-AM fluorescence, 48 h, basal, profiling panel (AID 1162); details: higher = more signal; further: test concentration not given here
# [12] = compound effects on differentiated 3T3-L1 adipocyte viability – cell-based, 3T3-L1 adipocytes, calcein-AM fluorescence, 48 h, basal, profiling panel (AID 1163); details: 3T3-L1 adipocytes viability, higher = more signal; further: test concentration not given here
# [13] = compound effects on hepatocellular carcinoma cell viability – HepG2, calcein-AM fluorescence, 48 h, basal, profiling panel (AID 1164); details: higher = more signal; further: test concentration not given here
# [14] = compound effects on multiple myeloma cell viability – MM1S, calcein-AM fluorescence, 48 h, basal, profiling panel (AID 1165); details: higher = more signal;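 further: viability of MM1S multiple myeloma cells under basal unstimulated conditions; test concentration not given here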
# [15] = calcein-AM signal in unstimulated myeloma cells – cell-based, calcein-AM fluorescence, 48 h, PK04 Diversity Set, profiling panel (AID 1166); details: RPMI8226 myeloma viability, higher = more signal;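 further: cells grown under basal conditions without added stimulus; test concentration not given here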
# [16] = JC-1 mitochondrial signal, unstimulated HepG2 cells – cell-based, JC-1 fluorescence, 24 h, 100 nL compound, profiling panel (AID 1167); details: HepG2 mitochondrial potential, higher = more signal; further: test concentration not given here
# [17] = JC-1 mitochondrial signal, unstimulated adipocytes – cell-based, JC-1 fluorescence, 3T3-L1 adipocytes, 24 h, 100 nL compound, profiling panel (AID 1168); details: JC-1 mitochondrial fluorescence, higher = more signal, called active from +8 up or from −8 down; further: test concentration not given here
# [18] = JC-1 mitochondrial signal, unstimulated myeloma cells – cell-based, JC-1 fluorescence, RPMI8226, 24 h, 100 nL compound, profiling panel (AID 1169); details: JC-1 mitochondrial potential fluorescence, higher = more signal; further: test concentration not given here
# [19] = JC-1 mitochondrial signal, unstimulated MM1S myeloma – cell-based, JC-1 fluorescence, 24 h, 100 nL compound, profiling panel (AID 1170); details: MM1S mitochondrial potential, higher = more signal; further: test concentration not given here
# [20] = resazurin metabolic signal in A549 cells – cell-based, resazurin fluorescence, 24 h, PK04 Diversity Set, profiling panel (AID 1171); details: A549 viability, higher = more signal, called active from +8 up or from −8 down; further: test concentration not given here
Compound,z-score [1],composite z-score [2],z-score [3],z-score [4],z-score [5],z-score [6],z-score [7],z-score [8],z-score [9],z-score [10],z-score [11],z-score [12],z-score [13],z-score [14],z-score [15],z-score [16],z-score [17],z-score [18],z-score [19],z-score [20]
O=C1CCCC=C1C(O)C1CCCCC1 (stereo not given),0.411 (inactive),-0.312,-0.0549 (inactive),0.494 (inactive),-0.663 (inactive),0.0748 (inactive),-0.178,1.46 (inactive),-0.419 (inactive),-0.928,-0.586,-0.464,-0.22,0.766,-0.241,-0.86,-1.15 (inactive),-0.121,0.327,0.436 (inactive)
CCOC(=O)CCN1C(=O)[C@H]2[C@H]3[C@H](O)[C@H](O)CC(=NOCC(C)C)[C@@H]3CC[C@H]2C1=O,-0.214 (inactive),-0.0051,6.67 (inactive),0.232 (inactive),-0.0758 (inactive),0.134 (inactive),-0.651,0.913 (inactive),0.783 (inactive),0.295,-0.0819,0.472,-0.194,0.268,-0.706,-1.05,-0.717 (inactive),0.562,0.104,-0.237 (inactive)
CON=C(C)CCN1CCCCc2nc(C)c(C)cc21,-1.23 (inactive),0.168,-0.149 (inactive),-0.117 (inactive),-0.374 (inactive),0.269 (inactive),-0.834,-0.0289 (inactive),-0.0593 (inactive),-0.836,1.03,-0.269,0.564,-0.254,0.371,-0.955,-1.41 (inactive),-0.174,0.289,-0.0601 (inactive)
CC[C@@H](c1ccccc1)n1c(=O)n2n(c1=O)[C@H]1[C@H](O)[C@@H]3O[C@@H]3C(=NOCc3ccccc3)[C@H]1CC2,-1.08 (inactive),0.0004,2.18 (inactive),0.0656 (inactive),1.1 (inactive),0.454 (inactive),0.3,1.55 (inactive),-0.989 (inactive),1.21,-2.83,0.229,-3.76,-3.1,-3.84,0.517,-0.327 (inactive),-1.05,-1.68,-2.54 (inactive)
COC(=O)CC=C[C@@H](C)[C@@H](C=NOC[C@@H](C)[C@H](OCc1ccccc1)C(C)C)NS(=O)(=O)c1ccc(C)cc1,-0.795 (inactive),-0.0011,2.91 (inactive),0.988 (inactive),1.2 (inactive),0.808 (inactive),-0.222,0.787 (inactive),-0.183 (inactive),-1.19,0.0174,0.502,-0.692,-0.726,-0.96,-0.685,-2.09 (inactive),-0.129,-0.00529,0.0101 (inactive)
O=C1C2=CC[C@H]3C(=O)N(c4ccc(F)cc4F)C(=O)[C@H]3[C@H]2[C@H](O)[C@@H]2O[C@H]12,-0.138 (inactive),0.558,-0.487 (inactive),-0.122 (inactive),-0.708 (inactive),-0.0627 (inactive),0.311,0.0832 (inactive),0.0553 (inactive),-0.191,-0.463,-0.438,0.0658,-0.486,-0.397,-0.276,-0.191 (inactive),0.0423,0.556,-0.0843 (inactive)
CCCNC(=O)OC[C@H]1O[C@H](CCON=C[C@@H](NS(=O)(=O)c2ccc(C)cc2)[C@H](C)C=CCC(=O)OC)C=C[C@@H]1Oc1ccc(OC)cc1,0.0368 (inactive),0.0633,5.01 (inactive),1.2 (inactive),0.518 (inactive),0.441 (inactive),-0.81,0.173 (inactive),0.361 (inactive),-0.746,-0.321,0.973,-1.18,-0.0312,-0.773,0.421,-2.4 (inactive),-0.806,0.364,0.141 (inactive)
CC(CCN1CCCc2nc(C)c(C)cc21)=NOC[C@@H](C)[C@H](OCc1ccccc1)C(C)C,0.259 (inactive),-0.147,1.25 (inactive),-1.75 (inactive),-0.167 (inactive),-1.84 (inactive),2,-2.43 (inactive),-1.68 (inactive),-1.12,0.803,1.05,1.18,-2.37,0.0389,1.94,-0.584 (inactive),0.395,-1.46,-0.602 (inactive)
CCOC(=O)NN=C1C[C@@H](O)[C@@H](O)[C@@H]2[C@@H]3C(=O)N(CC)C(=O)[C@@H]3CC[C@H]12,0.539 (inactive),-0.286,-0.259 (inactive),0.072 (inactive),-0.466 (inactive),0.182 (inactive),-0.404,-1.28 (inactive),0.199 (inactive),0.534,0.258,-0.588,0.527,0.464,0.268,0.987,-0.557 (inactive),-0.241,-0.809,-0.653 (inactive)
CCOC(=O)CCN1C(=O)[C@H]2[C@H]3[C@H](O)[C@H](O)CC(=NNC(=O)OCc4ccccc4)[C@H]3CC[C@H]2C1=O,-0.351 (inactive),-0.0162,0.992 (inactive),0.0095 (inactive),0.0794 (inactive),0.0606 (inactive),-0.707,1.28 (inactive),0.327 (inactive),0.595,0.391,1.33,-0.222,0.357,-0.0554,-0.952,-0.223 (inactive),-0.0449,0.435,-0.367 (inactive)
CCOC(=O)[C@H](Cc1ccccc1)NC(=O)CCC1CC(OC(=O)NCc2cccc3ccccc23)CC2(CCCC(COC(=O)NCC3CCCCC3)O2)O1 (stereo not given in full),0.0278 (inactive),-0.0662,1.78 (inactive),-0.393 (inactive),-1.94 (inactive),-0.611 (inactive),-0.154,0.746 (inactive),0.745 (inactive),0.517,0.391,0.146,-0.574,-0.0497,-0.68,-0.00703,-0.00973 (inactive),-0.198,-0.296,0.684 (inactive)
CC(=O)OC[C@H]1O[C@H](CC=NOC(C)CN2CCCCc3nc(C)c(C)cc32)C=C[C@@H]1OC(C)=O (stereo not given in full),0.0072 (inactive),0.589,0.595 (inactive),0.324 (inactive),0.417 (inactive),0.246 (inactive),-0.626,-1.69 (inactive),-0.695 (inactive),-1.24,-0.348,-1.19,-0.276,0.0965,-1.26,-0.681,-1.05 (inactive),-0.31,-0.182,-0.146 (inactive)
COC(=O)[C@H](C)NC(=O)CCC1CC(OC(=O)NCCc2ccc(F)cc2)CC2(CCCC(COC(=O)NCCc3ccccc3OC)O2)O1 (stereo not given in full),0.121 (inactive),-0.103,6.98 (inactive),0.0923 (inactive),0.209 (inactive),0.15 (inactive),0.364,0.577 (inactive),0.369 (inactive),-0.543,-0.0621,-0.825,0.308,0.636,-0.285,0.15,0.766 (inactive),0.0549,-0.876,0.0778 (inactive)
CC(CCC(=O)OC[C@H]1O[C@H](C#Cc2ccccc2)C=C[C@@H]1Oc1ccc(C)cc1)=NOC(C)CN1CCCCc2nc(C)c(C)cc21 (stereo not given in full),-0.131 (inactive),-0.191,4.27 (inactive),0.459 (inactive),0.983 (inactive),0.662 (inactive),-0.487,-0.802 (inactive),-0.341 (inactive),-0.461,0.393,-0.239,0.0574,-2.15,-1.73,1.34,-2.02 (inactive),-0.325,-0.737,0.599 (inactive)
CSCC[C@@H]1NC(=O)CC=C[C@@H](C)COC(=O)[C@H](C)COC1=O,0.832 (inactive),-0.321,-0.274 (inactive),-1.3 (inactive),-0.92 (inactive),-1.58 (inactive),2.08,-1.01 (inactive),0.384 (inactive),0.515,0.137,0.641,0.929,0.434,0.798,1.16,0.766 (inactive),0.0761,0.975,-0.365 (inactive)
CCCNC(=O)OC[C@H]1O[C@H](CCON=C[C@@H](C)[C@H](OCc2ccccc2)C(C)C)C=C[C@@H]1Oc1ccc(OC)cc1,-0.103 (inactive),-0.105,1.77 (inactive),-1.58 (inactive),0.141 (inactive),-2.55 (inactive),2.11,-1.7 (inactive),0.368 (inactive),-0.574,0.544,-0.0223,1.72,0.0415,-0.0657,0.479,0.024 (inactive),0.499,-0.627,0.743 (inactive)
O=C(NN=C1C[C@@H](O)[C@@H](O)[C@@H]2[C@@H]3C(=O)N(Cc4ccccc4)C(=O)[C@@H]3CC[C@H]12)OCc1ccccc1,-0.202 (inactive),-0.279,0.464 (inactive),-1.04 (inactive),-0.999 (inactive),-1.46 (inactive),-0.276,1.49 (inactive),0.638 (inactive),-0.0528,0.614,0.52,-0.604,0.881,-0.256,0.846,0.415 (inactive),-0.415,-0.427,0.288 (inactive)
C[C@@H](c1ccccc1)N1C(=O)[C@H]2[C@H]3[C@H](O)[C@H](O)CC(=NOCc4ccccc4)[C@@H]3CC[C@H]2C1=O,-1.42 (inactive),0.426,2.92 (inactive),0.117 (inactive),0.826 (inactive),0.479 (inactive),-0.547,-0.666 (inactive),0.115 (inactive),0.12,0.048,-0.0375,-0.628,0.67,-2.15,-0.265,-0.985 (inactive),-0.0343,0.645,-0.273 (inactive)
